# ± gives the standard deviation.
# Key:
# Conditions in all cases: modulator concentration 10 µM
# [1] = system: RAW-Dual (murine macrophage reporter line); test: NF-kB reporter (SEAP) activity fold change vs agonist alone; higher = enhanced NF-kB activity
# In short: (§1)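 In 384-well plates holding 50 000 RAW-Dual murine macrophage reporter cells per well, compound at 10 μM final was pre-incubated for 1 hour at 37 °C, after which a PRR agonist was added overnight. Supernatant SEAP read with QUANTI-Blue at 620 nm absorbance reported NF-κB, and Lucia luciferase read with QUANTI-Luc luminescence reported IRF. Fold change values come from dividing each reporter signal by the mean of agonist-only control wells on the same plate, averaged over replicate plates with propagated errors.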
# [2] = system: RAW-Dual (murine macrophage reporter line); test: IRF reporter (Lucia luciferase) activity fold change vs agonist alone; higher = enhanced IRF activity
# In short: as §1
# [3] = system: RAW-Dual (murine macrophage reporter line); test: viability score (confluency relative to resting cells, overnight) (fraction); higher = more viable, active = viable (0.7 or more)
# In short: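 In 384-well plates, RAW-Dual macrophages received compound at a final 10 μM overnight. Two confluency masks were then made with IncuCyte software from IncuCyte images of all imaged wells. The viability score is defined as confluency relative to resting cells. Passing the cutoff required both masks to lie above 70% of resting cells.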
# [4] = agonist: CpG ODN 1826 0.5 ug/mL
SMILES,"NF-kB reporter [1, 4]",NF-kB reporter ([1]; agonist: LPS 0.1 ug/mL),NF-kB reporter ([1]; agonist: MPLA […]),IRF reporter ([2]; agonist: 3'3'-cGAMP 10 ug/mL),IRF reporter ([2]; agonist: LPS 0.1 ug/mL),IRF reporter ([2]; agonist: MPLA […]),viability score [3]
CC(=O)CCc1oc2ccc([N+](=O)[O-])cc2c1-c1ccc(C)o1,1.04 ± 0.12,0.837 ± 0.065,0.825 ± 0.084,0.817 ± 0.048,0.849 ± 0.12,0.713 ± 0.17,0.973 (active)
CCCn1c(C(O)(c2ccccc2)c2ccccc2)nc2ccccc21,0.514 ± 0.034,1.07 ± 0.082,0.736 ± 0.05,1.3 ± 0.08,1.1 ± 0.086,1.04 ± 0.19,0.888 (active)
CC1(C)CC(=O)c2sc(NC(=O)c3ccccc3)nc2C1,1.05 ± 0.078,1.08 ± 0.12,1 ± 0.036,0.807 ± 0.048,1 ± 0.13,1.02 ± 0.12,1 (active)
COc1ccc(-n2ncc3c(Nc4cc(OC)c(OC)c(OC)c4)ncnc32)cc1,1.13 ± 0.05,0.938 ± 0.078,1.09 ± 0.085,0.821 ± 0.044,1.04 ± 0.26,1.28 ± 0.45,0.887 (active)
CCN(CC)c1ccc(C=NNC(=O)c2ccc(O)cc2)c(O)c1,2.52 ± 0.2,1.31 ± 0.089,5.86 ± 0.2,0.2 ± 0.0075,0.845 ± 0.038,0.758 ± 0.12,0.577 (inactive)
C=C(Br)Cn1c(COc2ccccc2)nc2ccccc21,0.562 ± 0.098,1.06 ± 0.12,1.05 ± 0.084,1.12 ± 0.036,1.19 ± 0.28,1.19 ± 0.15,0.991 (active)
CCn1nccc1C(=O)N1CCN(S(C)(=O)=O)CC1,1.02 ± 0.066,0.929 ± 0.092,0.991 ± 0.028,1.01 ± 0.069,0.994 ± 0.061,0.847 ± 0.13,1 (active)
CC1=C(C(=O)OCc2ccc3c(c2)OCO3)C(c2ccc(Cl)c(Cl)c2)NC(=O)N1 (stereo unspecified),1.04 ± 0.17,1.13 ± 0.083,1.11 ± 0.1,0.458 ± 0.025,0.712 ± 0.093,0.772 ± 0.15,1.01 (active)
CCn1c2ccccc2c2cc(CNCCc3ccccc3)ccc21,0.476 ± 0.041,0.534 ± 0.035,0.977 ± 0.068,0.438 ± 0.067,0.605 ± 0.043,2.43 ± 0.32,0.0405 (inactive)
CC(C)Oc1ccc(C(=O)N2CCC(c3ccccc3)S(=O)(=O)CC2)cn1 (stereo unspecified),1.06 ± 0.08,0.861 ± 0.13,0.998 ± 0.052,0.921 ± 0.054,1.03 ± 0.049,0.968 ± 0.13,0.989 (active)
Cc1cc(OCC(=O)Nc2ccccc2-c2ccccc2)ccc1Br,0.776 ± 0.073,0.888 ± 0.06,0.972 ± 0.099,1.03 ± 0.048,1.47 ± 0.087,1.55 ± 0.13,0.997 (active)
C[C@H]1O[C@H]1P(=O)(O)O.NC(CO)(CO)CO,0.922 ± 0.053,1.05 ± 0.064,0.977 ± 0.079,0.937 ± 0.036,1.06 ± 0.15,0.989 ± 0.2,0.994 (active)
O=C(CCCN1CCN(c2ccccn2)CC1)c1ccc(F)cc1,0.595 ± 0.084,1.05 ± 0.1,0.952 ± 0.056,0.924 ± 0.12,1.37 ± 0.12,1.15 ± 0.12,0.977 (active)

# Source: the supplement of paper PMC10646978
